Here are results for 1 compound from PubChem BioAssay.

A short description of experiment [1]: IGROV1 ovarian cancer cell cytotoxicity, dose response, PAX8 inhibitor project, plate reader, dry powder samples (AID 743043).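 Also: more negative means fewer viable cells or more cytotoxicity.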
Experiment [2] in a line: IOSE-T80 ovarian epithelial cell cytotoxicity, dose response, cytotoxicity control for PAX8 inhibitor project, plate reader, dry powder samples (AID 743045).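 Also: more negative values mean more cell killing.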

Each structure is given as a SMILES string. Measured potencies and affinities stand elsewhere. Records with an inconclusive call do not appear. Calls of active or inactive are those of the source. No rule for the calls is given here.

As to `O=C(N1CCCCC1)[C@@]1(CCS(=O)(=O)c2ccccc2)N=C(c2ccc(OCCCO)cc2)O[C@H]1c1ccccc1`, the call in experiment [1] and in experiment [2] was inactive.
